Data on 65 compounds can be found in PubChem BioAssay AID493001 (Johns Hopkins Ion Channel Center, 2010).

In all, about 1,900 compounds went through this assay and about 430 (23%) were called active.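 How the source made its calls: active means duplicate-averaged calcium rise in uninduced cells above buffer wells' mean plus 5 SD; inactive means the rest.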 A selection follows.

The test is described as follows: compound-evoked calcium rise in non-induced M3R cells, confirmation, artefact control for RGS4 inhibitor project, cell-based, HEK293 M3R, no carbachol, second counter-screen (AID 493001). The following applies: Fluo-4 calcium, at 10 µM; hits give high values, normalised: buffer wells 0%, carbachol wells 100%. For orientation: The purpose of a counterscreen is to sort out artefacts and off-target activity.
For the compound `COc1cc(/C=C2/SC(=S)N(Cc3ccccc3)C2=O)cc(OC)c1O`, the calcium response (agonist-mode artifact) was 37.5% (active).

Turning to `COC(=O)Cn1cc(/C=C/[N+](=O)[O-])c2ccccc21`, the calcium response (agonist-mode artifact) is 11.5% (active).

As to `Cc1ccc(Nc2nc(N)nc(CN3CCN(Cc4ccccc4)CC3)n2)cc1Cl`, the calcium response (agonist-mode artifact) entry was “inactive”.

`Cc1ccc(Sc2cc(N3CCOCC3)nc(-c3ccccc3)n2)cc1`: the calcium response (agonist-mode artifact) was 17% (active).

For the compound `CCc1ccc2oc(-c3ccc(N)cc3)nc2c1`, the calcium response (agonist-mode artifact) result was “inactive”.

`COc1ccc(/C=C/C(=O)c2ccc(OC)cc2O)cc1`: the calcium response (agonist-mode artifact) was 11.5% (active).

Consider `CCCCOC(=O)CNc1nnc(SCC(=O)OCC)[nH]c1=O`, for which the calcium response (agonist-mode artifact) result was “inactive”.

For the compound `O=C(/C=C/Sc1ncn[nH]1)c1ccc(Cl)cc1`, the calcium response (agonist-mode artifact) is 9% (active).

Turning to `C=CCSc1nc2c(c(=O)[nH]1)C(C(C)C)C(C#N)=C(N)O2` (stereo not given), the calcium response (agonist-mode artifact) result was “inactive”.

On to `O=C1Nc2ccc(Br)cc2/C1=N/N=C/C1=C(N2CCOCC2)C(=C\c2ccccc2)/CC1`, for which the calcium response (agonist-mode artifact) entry is “inactive”.

Take `O=C(CCN1CCc2ccccc2C(O)(c2ccccc2)C1)c1ccc2c(c1)OCCO2` (stereo not given): the calcium response (agonist-mode artifact) was 11.5% (active).

Regarding `O=C(COC(=O)c1cccc(Br)c1)Nc1cccc2c1C(=O)c1ccccc1C2=O`, the calcium response (agonist-mode artifact) result is “inactive”.

As for `Cc1ccsc1/C=N/n1c(=S)[nH]nc(C)c1=O`, the calcium response (agonist-mode artifact) result was “inactive”.

As for `Cc1ccc(Nc2nc(N)nc(CSc3nnc(C)s3)n2)cc1`, the calcium response (agonist-mode artifact) entry was “inactive”.

`O=[N+]([O-])/C=C/c1ccc2c(ccn2Cc2ccccc2)c1`: the calcium response (agonist-mode artifact) was 104% (active).

In the case of `COc1cc(Br)cc(/C=N/c2ncn[nH]2)c1O`, the calcium response (agonist-mode artifact) result was “inactive”.

As to `CCC(c1nnnn1Cc1ccco1)N(Cc1cc2cc(OC)ccc2[nH]c1=O)C1CCCCC1` (stereo not given), the calcium response (agonist-mode artifact) result is “inactive”.

As to `COc1cc2c(cc1O)C(SC)=NC(C)(C)C2`, the calcium response (agonist-mode artifact) result was “inactive”.

For the compound `Cc1nn2c(=O)cc(COC(=O)c3ccc(NC(=O)C(C)(C)C)cc3)nc2s1`, the calcium response (agonist-mode artifact) result is “inactive”.

As to `Cc1ccc(NC(=O)c2c(NC(=O)CCC(=O)O)sc3c2CCCCC3)cc1`, the calcium response (agonist-mode artifact) result is “inactive”.

Take `S=c1[nH]nc(-c2cccnc2)n1/N=C/C(Cl)=C\c1ccccc1`: the calcium response (agonist-mode artifact) entry is “inactive”.

In the case of `Cc1ccc(C)c(Cn2nnc3c(=O)[nH]c(C(=O)Nc4ccc(F)cc4)nc32)c1`, the calcium response (agonist-mode artifact) entry is “inactive”.

Turning to `c1ccc(C[C@H]2CNCCN2CCC23CC4CC(CC(C4)C2)C3)cc1`, the calcium response (agonist-mode artifact) entry was “inactive”.

As to `CCOc1ccc(/C=N/NC(=O)CSc2ccccn2)cc1O`, the calcium response (agonist-mode artifact) entry is “inactive”.

Take `Cc1nn(C(C)C(=O)N2CCOCC2)c(=O)c2nn(-c3ccccc3)c(C)c12` (stereo not given): the calcium response (agonist-mode artifact) result was “inactive”.

Turning to `CCn1c(O)c(N=NC2=NC(=O)CS2)c2cc(C)ccc21`, the calcium response (agonist-mode artifact) result was “inactive”.

For `Nc1ccccc1SC(C[N+](=O)[O-])c1ccccc1` (stereo not given), the calcium response (agonist-mode artifact) is 26% (active).

`O=C(N/N=C/c1ccccc1O)/C(=C/c1ccccc1)CCO`: the calcium response (agonist-mode artifact) result is “inactive”.

For the compound `Brc1ccc(-c2csc(N/N=C/c3cccnc3)n2)cc1`, the calcium response (agonist-mode artifact) result is “inactive”.

Consider `O=S(=O)(Nc1nccs1)c1ccc2c(c1)OCCO2`, for which the calcium response (agonist-mode artifact) entry is “inactive”.

In the case of `O=C(NCc1ccccc1)c1ccc(S(=O)(=O)Nc2cccc(C(F)(F)F)c2)cc1`, the calcium response (agonist-mode artifact) was 13% (active).

Regarding `O=C(NCCCc1ccccc1)C1CCC(CNc2c(N3CCCCC3)c(=O)c2=O)CC1` (stereo not given), the calcium response (agonist-mode artifact) result was “inactive”.

For `Cc1ccc(S/C(=N\S(=O)(=O)c2ccc(Cl)cc2)c2ccccc2)cc1`, the calcium response (agonist-mode artifact) is 25% (active).

On to `C=C(C)C(=O)O[C@H]1C/C(C)=C\C(=O)/C=C(\C)[C@H](O)[C@@H]2OC(=O)C(=C)[C@@H]21`, for which the calcium response (agonist-mode artifact) entry was “inactive”.

Turning to `Cc1noc(NS(=O)(=O)c2ccc(N/C=C/C(=O)c3ccccc3)cc2)c1C`, the calcium response (agonist-mode artifact) result is “inactive”.

Take `O=C(O)c1ccc2c(=O)n3c(nc2c1)/C(=C/c1ccc(Cl)c([N+](=O)[O-])c1)CC3`: the calcium response (agonist-mode artifact) result is “inactive”.

For the compound `C#CCOc1ccc(/C=C2/C(=O)NN(c3ccccc3)C2=O)cc1OC`, the calcium response (agonist-mode artifact) entry was “inactive”.

With `CNc1nc(Nc2ccc(C)c(Cl)c2)nc(N)c1[N+](=O)[O-]`, the calcium response (agonist-mode artifact) result is “inactive”.

Regarding `CC(C)Cc1nc(Nc2ccc(S(=O)(=O)N3CCCC3)cc2)c2nnn(Cc3ccccc3)c2n1`, the calcium response (agonist-mode artifact) entry is “inactive”.

Consider `COC(=O)C1CCN(C(=O)c2cc(=O)[nH]c3ccccc23)CC1`, for which the calcium response (agonist-mode artifact) result was “inactive”.

On to `Cn1c(-c2ccco2)nc2cc3ccccc3cc21`, for which the calcium response (agonist-mode artifact) entry is “inactive”.

On to `C[C@H](NC(=O)c1nc[nH]c1C(=O)NCC(=O)OC(C)(C)C)c1ccccc1`, for which the calcium response (agonist-mode artifact) entry was “inactive”.

Take `Cc1cc(C)nc(S/C=C/C(=O)c2ccccc2)n1`: the calcium response (agonist-mode artifact) result is “inactive”.

In the case of `CCc1nnc(NS(=O)(=O)c2ccc(N=Cc3c(C)[nH]n(-c4ccc(C)cc4)c3=O)cc2)s1`, the calcium response (agonist-mode artifact) entry was “inactive”.

Regarding `CCOC(=O)C1CCN(C(c2cc3cc(C)cc(C)c3[nH]c2=O)c2nnnn2C2CCCCC2)CC1` (stereo not given), the calcium response (agonist-mode artifact) result was “inactive”.

For `Cc1ccc(/C=C2\CCn3c2nc2cc(C(=O)O)ccc2c3=O)c(C)c1`, the calcium response (agonist-mode artifact) entry was “inactive”.

Consider `COc1cc(/C=C2/C(=O)NN(c3cccc(Cl)c3)C2=O)cc(Br)c1O`, for which the calcium response (agonist-mode artifact) is 43.5% (active).

As to `C#CCOc1ccc(/C=C2/C(=O)ON=C2C)cc1OCC`, the calcium response (agonist-mode artifact) entry was “inactive”.

Turning to `Cc1c(NC(=O)c2coc(=O)c(Br)c2)c(=O)n(-c2ccccc2)n1C`, the calcium response (agonist-mode artifact) entry was “inactive”.

Turning to `COc1ccc(S(=O)(=O)Nc2ccc(O)c(Sc3nc4ccccc4s3)c2)cc1`, the calcium response (agonist-mode artifact) result was “inactive”.

Regarding `Cc1ccc(-c2c3c(=O)n(C)c(=O)n(C)c3cn2-n2cnnc2)cc1`, the calcium response (agonist-mode artifact) result is “inactive”.

Consider `Cc1nc(-c2ccccc2)sc1C(=O)/C=C/c1ccccc1`, for which the calcium response (agonist-mode artifact) was 22.5% (active).

For `Cc1nc(Nc2ccc(S(=O)(=O)N3CCCC3)cc2)c2nnn(Cc3ccccc3)c2n1`, the calcium response (agonist-mode artifact) entry was “inactive”.

As to `Nc1cccc(-c2cc(-c3ccccc3)nc(-c3cccc(N)c3)n2)c1`, the calcium response (agonist-mode artifact) result was “inactive”.

Take `COc1ccc(-c2csc(Nc3ccc(O)cc3)n2)cc1`: the calcium response (agonist-mode artifact) result is “inactive”.

On to `COCCCNC(=S)N(CCN(C)C)Cc1cc2cc3c(cc2[nH]c1=O)OCCO3`, for which the calcium response (agonist-mode artifact) entry is “inactive”.

For the compound `Cc1cc(-c2n[nH]c(=S)n2/N=C/C(Br)=C/c2ccccc2)n[nH]1`, the calcium response (agonist-mode artifact) result is “inactive”.

`O=C(/C=C/c1ccc(Cl)c([N+](=O)[O-])c1)c1ccc(O)cc1`: the calcium response (agonist-mode artifact) result was “inactive”.

For `CS(=O)(=O)N(CC(O)Cn1c2ccccc2c2ccccc21)c1cccc2ccccc12` (stereo not given), the calcium response (agonist-mode artifact) entry was “inactive”.

With `CCOC(=O)C1=NN(c2ccc(Cl)cc2)/C(=C/C2=NCCc3cc(OC)c(OC)cc32)S1`, the calcium response (agonist-mode artifact) is 7% (active).

For `O=C1c2ccccc2NC(c2ccc(-c3cccc(Cl)c3)o2)N1O` (stereo not given), the calcium response (agonist-mode artifact) entry is “inactive”.

For the compound `Oc1ccc(-c2[nH]ncc2-c2nc3ccccc3s2)c(O)c1`, the calcium response (agonist-mode artifact) result was “inactive”.

Turning to `CCOC(=O)[C@@H]1[C@H]2COc3ccc(Br)cc3[C@H]2N2C(=O)N(c3ccc(Cl)cc3)C(=O)[C@@]12C`, the calcium response (agonist-mode artifact) result was “inactive”.

In the case of `CCOc1ccc(NC(=O)C/C(C)=N/NC(=O)Cc2cccs2)cc1`, the calcium response (agonist-mode artifact) result is “inactive”.

In the case of `COc1ccc2c(c1OC)C(=O)OC2Nc1nc(-c2ccccc2)cs1` (stereo not given), the calcium response (agonist-mode artifact) entry is “inactive”.
